Assay outcomes as filed in PubChem.
This is one part of a sample in which hits are shown more often than they occur.
DUX4 inh: DUX4-mediated transcription inhibition; 293T-iDUX4 ZSCAN4-Gaussia luciferase reporter, 24 h; stronger effect = lower value; activity change, negative = inhibition, % (concentration not given with the values); 0.8% of 37,000 active;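 active = mean inhibition of at least 10% in the main channel, exceeding the control channel by a set limit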;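 also: 0% = median of neutral control wells and -100% = median of positive control wells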
An asterisk follows results filed as active.

SMILES	DUX4 inh
COc1ccc(C#Cc2ccc([C@@H]3[C@H]4CN(Cc5ccncc5)CCCCN4[C@H]3CO)cc2)cc1	-36*
CC(C)[C@@H]1CC=CC[C@H](C)Oc2ccccc2C(=O)N(C)[C@@H](C(C)C)C(=O)N1 (mixture of isomers)	-1
CCCNC(=O)N1[C@H](CNC(=O)c2ccc(F)cc2)[C@H](c2ccccc2)[C@@H]1CO	-2
COc1ccc(NC(=O)N(C)C[C@@H]2Oc3c(NC(=O)CCCCCC(=O)Nc4ccccc4N)cccc3C(=O)N([C@H](C)CO)C[C@H]2C)cc1	-6
C[C@H]1CN([C@@H](C)CO)C(=O)CCCn2nncc2CO[C@@H]1CN(C)Cc1ccc(C(F)(F)F)cc1	-4
CCC(=O)N1CC2(C1)[C@H](c1ccc(-c3cccc(OC)c3)cc1)[C@@H](CO)N2C(C)=O	8
c1ccc(-c2ccc(C3[C@H]4CNC[C@@H]3N4Cc3nccs3)cc2)cc1 (stereo partly drawn)	9
O=C(C[C@H]1C[C@H]2c3cc(NC(=O)Nc4ccc(C(F)(F)F)cc4)ccc3O[C@H]2[C@H](CO)O1)NCc1ccc2c(c1)OCO2	-6
COc1ccc(S(=O)(=O)N2CCCCN3[C@H](C2)[C@H](c2ccc(C#CC(C)C)cc2)[C@@H]3CO)cc1	8
CCCC(=O)N1CC2(CCN(C(=O)NC(C)C)CC2)c2c([nH]c3cc(OC)ccc23)[C@H]1CO	13
CC(=O)N(C)C[C@H]1OCc2ccccc2-c2c(n(C)c3ccccc23)C(=O)N([C@H](C)CO)C[C@@H]1C	10
COc1ccc2c3c([nH]c2c1)[C@@H](CO)N(C(=O)Cc1ccccn1)CC31CCN(Cc2ccccn2)CC1	4
CCCNC(=O)[C@H]1[C@H](CO)[C@H]2Cn3c(ccc(-c4cccc(F)c4)c3=O)[C@H]2N1C(=O)CC	-3
COc1ccc2c3c([nH]c2c1)[C@H](CO)N(CC1CC1)CC31CN(C(=O)NC2CCCC2)C1	6
O=C(c1cccnc1)N1C[C@@H]2N[C@H](C1)C2c1ccc(-c2ccccc2)cc1 (stereo partly drawn)	11
CCC(=O)N1[C@H](CO)[C@H](c2ccccc2-c2cccc(C)c2)[C@@H]1C#N	5
C/C=C/c1ccc([C@@H]2[C@@H](CO)N3CCCCN(S(=O)(=O)c4ccc(F)cc4)C[C@@H]23)cc1	-3
CC(=O)N(C)C[C@@H]1OCc2ccccc2-c2c(n(C)c3ccccc23)C(=O)N([C@H](C)CO)C[C@@H]1C	19
COc1ccc2c3c([nH]c2c1)[C@@H](CO)N(Cc1ccccc1Cl)CC31CCN(C(=O)C2CC2)CC1	-21*
C/C=C/c1ccc([C@H]2[C@@H](CO)N(Cc3cncnc3)C23CN(C(=O)CC2CC2)C3)cc1	-4
O=C(Nc1ccccc1F)N1CC2(C1)[C@H](c1ccccc1)[C@H](CO)N2C(=O)CC1CC1	-6
CCCN1[C@H](C(=O)NCc2cccc(OC)c2)[C@@H](CO)[C@@H]2Cn3c(ccc(C4=CCCC4)c3=O)[C@@H]21	1
OC[C@H]1[C@@H](c2ccc(-c3cccc(F)c3)cc2)[C@H]2CN(Cc3cncnc3)CCCCN21	5
CN(C)CC#Cc1ccc([C@@H]2[C@H](CO)N3CCCCN(C(=O)Nc4cc(F)ccc4F)C[C@@H]23)cc1	20
Cc1noc(C)c1S(=O)(=O)N(C)C[C@@H]1Oc2ccc(NS(=O)(=O)c3cn(C)cn3)cc2CC(=O)N([C@@H](C)CO)C[C@@H]1C	-5
SMILES	DUX4 inh
C/C=C/c1ccc([C@H]2[C@@H](CO)N(C(=O)CN(C)C)[C@@H]2CNC(=O)CC)cc1	-2
C/C=C/c1ccc([C@@H]2[C@@H](CO)N3CCCCN(S(=O)(=O)c4cccc(C)c4)C[C@H]23)cc1	-17*
C/C=C/c1ccc([C@@H]2[C@H]3CN(CCC(F)(F)F)CCCCN3[C@H]2CO)cc1	5
COc1ccc2c3c(n(C)c2c1)[C@@H](CO)N(CC1CC1)CC31CCN(C(=O)CC2CC2)CC1	-2
O=C(C1CC1)N1[C@@H](CO)[C@@H]2c3ccccc3N(S(=O)(=O)c3ccc(F)cc3)C[C@@H]21	3
COc1ccc2c3c(n(C)c2c1)[C@@H](CO)N(S(C)(=O)=O)CC31CCN(CC2CCCCC2)CC1	-21*
OC[C@H]1[C@H](c2ccc(C#Cc3ccccc3)cc2)[C@H]2CN(CC3CCOCC3)CCCCN21	-8
O=C(C1CCC1)N1CC[C@@H]2[C@@H](CO)Nc3ccc(-c4cccc(F)c4)cc3[C@@H]21	11
COc1ccc2c3c(n(C)c2c1)[C@H](CO)N(C)CC31CN(C(=O)C2CCC2)C1	23
C/C=C/c1cccc(-c2nc(C(=O)N(C)C)cc3c2[C@@H](CCO)N([S@](=O)C(C)(C)C)C3)c1	0
C[C@@H]1CN([C@H](C)CO)C(=O)CCCn2nncc2CO[C@H]1CN(C)Cc1ccc(C(=O)Nc2ccccc2N)cc1	-22*
COc1ccc2c3c([nH]c2c1)[C@H](CO)N(C(=O)c1ccccc1)CC31CN(C(=O)CC2CC2)C1	10
